Assay results taken from PubChem BioAssay (Tox21).
Inconclusive results are not listed. Calls of active or inactive are those of the source. Unless noted, calls follow the shape of the dose curve; as a rule, active = well fitted curve in the direction sought with a large enough effect in the repeat runs; inconclusive = weak or mixed curves; inactive = no such curve, though single readings can be large; an effect the other way counts as inactive or inconclusive.

What was measured:
[1] = qHTS assay to identify small molecule antagonists of the thyroid receptor (TR) signaling pathway - cell viability counter screen (AID 743064); also: nearly all actives have a fitted effect of over 50% in size
Procedure, shortened: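 In rat pituitary GH3.TRE-Luc reporter cells co-exposed to compound and 1 nM T3 for 23.5 h, cytotoxicity was assessed with CellTiter-Fluor in the same wells, read by fluorescence.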

[2] = qHTS assay to identify small molecule antagonists of the thyroid receptor (TR) signaling pathway (AID 743065); also: series mostly up to about 70 µM; nearly all actives have a fitted effect of over 55% in size
Procedure, shortened: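 GH3.TRE-Luc rat pituitary cells carrying two TR response elements driving luciferase were plated for 4 h, given compound plus 1 nM T3 (final), and incubated 23.5 h at 37 C. ONE-Glo luminescence measured reporter inhibition; CellTiter-Fluor fluorescence tracked cytotoxicity.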

[3] = test system: thyroid hormone receptor (rat, GH3 cells); assay: qHTS assay to identify small molecule agonists of the thyroid receptor (TR) signaling pathway (AID 743066; calls by dose curve)
[4] = molecular target: Estrogen receptor (Homo sapiens) (UniProt P03372); assay: qHTS assay to identify small molecule antagonists of the estrogen receptor alpha (ER-alpha) signaling pathway (AID 743069; active = well fitted curve in the direction sought with a large enough effect in the signal ratio in the repeat runs, not every such curve was filed as active; the % refers to the signal ratio)
Procedure, shortened: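 HEK293 cells stably carrying an ER-alpha-UAS-bla beta-lactamase reporter were pre-cultured overnight in 2% charcoal-stripped FBS medium. Test compounds in DMSO were added together with 17beta-estradiol for 18 hr at 37C. Read-out was fluorescence after 2 hr with LiveBLAzer B/G FRET substrate at room temperature.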

[5] = qHTS assay to identify small molecule antagonists of the estrogen receptor alpha (ER-alpha) signaling pathway - cell viability counter screen (AID 743074; calls by dose curve; also: nearly all actives have a fitted effect of over 45% in size)
[6] = molecular target: Estrogen receptor (Homo sapiens) (UniProt P03372); assay: qHTS assay to identify small molecule agonists of the estrogen receptor alpha (ER-alpha) signaling pathway (AID 743075; calls by dose curve)
[7] = molecular target: Estrogen receptor (Homo sapiens) (UniProt P03372); assay: qHTS assay to identify small molecule agonists of the estrogen receptor alpha (ER-alpha) signaling pathway using the BG1 cell line (AID 743079); also: nearly all actives have a fitted effect of over 20% in size
[8] = qHTS assay to identify small molecule antagonists of the estrogen receptor alpha (ER-alpha) signaling pathway using the BG1 cell line (AID 743080; calls by dose curve;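 also: BG1 cells stimulated with 17beta-estradiol alongside compound; series mostly up to about 70 µM; nearly all actives have a fitted effect of over 25% in size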)
Procedure, shortened: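 BG1-Luc-4E2 cells (endogenous full-length ER-alpha, 4xERE luciferase) hormone-starved 5 days in charcoal-stripped FBS, plated 4,000/well for 24 h, then compound plus 17beta-estradiol for 21.5 h at 37 C; ONE-Glo luminescence read.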

[9] = qHTS assay to identify small molecule antagonists of the estrogen receptor alpha (ER-alpha) signaling pathway using the BG1 cell line - cell viability counter screen (AID 743081);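 also: compound given together with 17beta-estradiol as the ER stimulus; series mostly up to about 70 µM; nearly all actives have a fitted effect of over 45% in size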
Aromatase (Homo sapiens) = Aromatase (Homo sapiens) (UniProt P11511); assay: qHTS assay to identify aromatase inhibitors (AID 743083); also: series mostly up to about 70 µM; nearly all actives have a fitted effect of over 55% in size
[10] = qHTS assay to identify aromatase inhibitors - cell viability counter screen (AID 743084);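 also: cells stimulated with testosterone during compound exposure; nearly all actives have a fitted effect of over 55% in size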
[11] = molecular target: Aryl hydrocarbon receptor (Homo sapiens) (UniProt P35869); assay: qHTS assay to identify small molecule that activate the aryl hydrocarbon receptor (AhR) signaling pathway (AID 743085);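 also: HG2L7.5c1 human HepG2 liver cells with stably integrated DRE-driven firefly reporter; series mostly up to about 70 µM; nearly all actives have a fitted effect of over 15% in size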
Procedure, shortened: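 AhR agonist activity is inferred from enhanced light output of a DRE-controlled firefly luciferase reporter in HepG2 cells, measured with ONE-Glo following 24 h treatment at 37C.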

[12] = qHTS assay to identify small molecule that activate the aryl hydrocarbon receptor (AhR) signaling pathway - cell viability counter screen (AID 743086);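 also: HepG2 liver cells carrying the AhR DRE luciferase reporter; series mostly up to about 70 µM; nearly all actives have a fitted effect of over 45% in size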
Procedure, shortened: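 HepG2-AhR-luc (HG2L7.5c1) cells, 4000/well, were preincubated 5 h at 37C, exposed to compound in qHTS format for 24 hr at 37C, then given CellTiter-Fluor for 30 min; viability was read as fluorescence in the reporter wells.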

[13] = molecular target: Peroxisome proliferator-activated receptor gamma (Homo sapiens) (UniProt P37231); assay: qHTS assay to identify small molecule agonists of the peroxisome proliferator-activated receptor gamma (PPARg) signaling pathway (AID 743094; active = well fitted activation curve with a large enough effect in the signal ratio in the repeat runs, not every such curve was filed as active; the % refers to the signal ratio)
Procedure, shortened: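 Compounds dissolved in DMSO were added to PPARg UAS-bla HEK293H cells for 17 h at 37C, and reporter expression was quantified by fluorescence intensity after 1 h with LiveBLAzer B/G FRET substrate.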

[14] = molecular target: Peroxisome proliferator-activated receptor gamma (Homo sapiens) (UniProt P37231); assay: qHTS assay to identify small molecule antagonists of the peroxisome proliferator-activated receptor gamma (PPARg) signaling pathway (AID 743191; calls by dose curve; also: series mostly up to about 63 µM; nearly all actives have a fitted effect of over 30% in size)
Procedure, shortened: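 GeneBLAzer PPARg UAS-bla HEK293H cells carrying a UAS-driven beta-lactamase reporter were plated at 3000 cells/well, preincubated 5 h at 37C, then given compound for 17 h at 37C; LiveBLAzer B/G FRET substrate was read after 1 h at room temperature.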

[15] = qHTS assay to identify small molecule antagonists of the peroxisome proliferator-activated receptor gamma (PPARg) signaling pathway - cell viability counter screen (AID 743194); also: nearly all actives have a fitted effect of over 55% in size
Procedure, shortened: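 PPARg-UAS-bla HEK293H cells were plated, rested 5 h at 37 C, then treated with compounds plus rosiglitazone (50 nM final) for 17 h at 37 C; viability was then read by CellTiter-Glo luminescence after 30 min at room temperature.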

[16] = qHTS assay for small molecule agonists of the antioxidant response element (ARE) signaling pathway (AID 743202; active = well fitted activation curve with a large enough effect in the signal ratio in the repeat runs, not every such curve was filed as active; the % refers to the signal ratio)
Procedure, shortened: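 Read-out: LiveBLAzer B/G FRET substrate fluorescence after 2 h at room temperature, following 16 h compound treatment at 37 C of HepG2 cells carrying an ARE-driven beta-lactamase reporter.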

[17] = qHTS assay for small molecule agonists of the antioxidant response element (ARE) signaling pathway - cell viability counter screen (AID 743203; calls by dose curve; also: nearly all actives have a fitted effect of over 55% in size)
Procedure, shortened: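 Following 16 hrs of compound treatment at 37C, HepG2 cells with an ARE-controlled beta-lactamase gene were lysed with CellTiter-Glo. Luminescence was read after 30 min at room temperature.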

[18] = qHTS assay for small molecule activators of the heat shock response signaling pathway - cell viability counter screen (AID 743209); also: nearly all actives have a fitted effect of over 50% in size
Procedure, shortened: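 Readout: CellTiter-Glo luminescence, 30 min at room temperature. System: HSE-bla HeLa cells, 1500/well, plated overnight. Treatment: compounds in DMSO, 5 h at 37 C.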

[19] = qHTS assay for small molecule activators of the heat shock response signaling pathway (AID 743210; active = well fitted activation curve with a large enough effect in the signal ratio in the repeat runs, with a control signal flat, not every such curve was filed as active; the % refers to the signal ratio; also: series mostly up to about 63 µM)
Procedure, shortened: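 HSE-bla HeLa cells (beta-lactamase reporter under heat shock response elements) were exposed to compounds for 5 h at 37 C, then loaded with LiveBLAzer B/G FRET substrate for 2.5 h at room temperature before fluorescence reading.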

Measured: Potency

Estrogen receptor (Homo sapiens), sequence (P03372 whole entry, looked up): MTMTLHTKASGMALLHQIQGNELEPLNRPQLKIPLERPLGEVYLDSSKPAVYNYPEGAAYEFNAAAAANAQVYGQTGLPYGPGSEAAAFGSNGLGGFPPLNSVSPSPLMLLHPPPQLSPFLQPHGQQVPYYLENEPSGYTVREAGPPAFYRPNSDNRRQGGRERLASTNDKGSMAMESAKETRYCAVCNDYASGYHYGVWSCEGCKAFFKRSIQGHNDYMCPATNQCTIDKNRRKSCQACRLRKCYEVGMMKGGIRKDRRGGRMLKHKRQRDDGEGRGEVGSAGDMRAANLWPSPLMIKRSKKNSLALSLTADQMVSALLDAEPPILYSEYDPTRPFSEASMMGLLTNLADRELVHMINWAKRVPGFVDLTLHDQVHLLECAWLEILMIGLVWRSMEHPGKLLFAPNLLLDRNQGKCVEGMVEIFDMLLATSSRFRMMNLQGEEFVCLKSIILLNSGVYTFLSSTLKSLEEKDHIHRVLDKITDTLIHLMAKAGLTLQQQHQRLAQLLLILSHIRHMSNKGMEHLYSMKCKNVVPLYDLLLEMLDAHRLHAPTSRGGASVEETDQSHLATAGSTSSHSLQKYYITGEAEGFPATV
Aromatase (Homo sapiens), sequence (P11511 whole entry, looked up): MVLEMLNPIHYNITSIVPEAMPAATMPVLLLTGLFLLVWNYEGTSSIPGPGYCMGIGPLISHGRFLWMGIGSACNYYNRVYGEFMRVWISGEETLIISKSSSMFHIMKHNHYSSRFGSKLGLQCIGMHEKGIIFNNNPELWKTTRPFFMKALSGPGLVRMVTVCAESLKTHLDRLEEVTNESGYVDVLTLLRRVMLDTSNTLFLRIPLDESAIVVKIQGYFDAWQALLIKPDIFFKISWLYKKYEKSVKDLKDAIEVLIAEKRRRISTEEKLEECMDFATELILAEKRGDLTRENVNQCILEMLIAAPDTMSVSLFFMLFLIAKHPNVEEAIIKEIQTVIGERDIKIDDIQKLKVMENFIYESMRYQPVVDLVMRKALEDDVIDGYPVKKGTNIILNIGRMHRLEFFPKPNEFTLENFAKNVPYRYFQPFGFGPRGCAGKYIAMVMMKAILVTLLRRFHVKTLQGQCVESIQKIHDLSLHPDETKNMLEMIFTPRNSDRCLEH
Aryl hydrocarbon receptor (Homo sapiens), sequence (P35869 whole entry, looked up): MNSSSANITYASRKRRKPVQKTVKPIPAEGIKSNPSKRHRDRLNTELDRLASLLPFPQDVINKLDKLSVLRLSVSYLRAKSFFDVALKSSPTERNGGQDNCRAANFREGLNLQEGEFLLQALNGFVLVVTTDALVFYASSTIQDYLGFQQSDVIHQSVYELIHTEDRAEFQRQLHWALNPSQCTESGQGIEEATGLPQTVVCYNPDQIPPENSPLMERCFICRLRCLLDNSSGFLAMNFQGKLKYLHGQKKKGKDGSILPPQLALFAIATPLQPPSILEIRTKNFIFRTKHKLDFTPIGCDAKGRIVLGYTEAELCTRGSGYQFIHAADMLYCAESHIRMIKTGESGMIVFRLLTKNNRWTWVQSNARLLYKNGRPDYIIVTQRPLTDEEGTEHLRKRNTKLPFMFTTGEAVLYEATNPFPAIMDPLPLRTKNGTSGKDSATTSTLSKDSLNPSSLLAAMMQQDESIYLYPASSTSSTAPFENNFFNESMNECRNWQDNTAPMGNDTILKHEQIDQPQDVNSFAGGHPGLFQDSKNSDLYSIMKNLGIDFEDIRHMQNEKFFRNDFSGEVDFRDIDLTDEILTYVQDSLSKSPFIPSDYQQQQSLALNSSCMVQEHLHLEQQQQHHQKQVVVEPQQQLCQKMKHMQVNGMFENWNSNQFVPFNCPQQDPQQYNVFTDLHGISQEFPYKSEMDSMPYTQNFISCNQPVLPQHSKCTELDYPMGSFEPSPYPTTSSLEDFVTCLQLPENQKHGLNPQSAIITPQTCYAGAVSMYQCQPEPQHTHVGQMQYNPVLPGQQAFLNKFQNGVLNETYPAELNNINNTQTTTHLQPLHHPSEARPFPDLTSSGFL
Peroxisome proliferator-activated receptor gamma (Homo sapiens), sequence (P37231 whole entry, looked up): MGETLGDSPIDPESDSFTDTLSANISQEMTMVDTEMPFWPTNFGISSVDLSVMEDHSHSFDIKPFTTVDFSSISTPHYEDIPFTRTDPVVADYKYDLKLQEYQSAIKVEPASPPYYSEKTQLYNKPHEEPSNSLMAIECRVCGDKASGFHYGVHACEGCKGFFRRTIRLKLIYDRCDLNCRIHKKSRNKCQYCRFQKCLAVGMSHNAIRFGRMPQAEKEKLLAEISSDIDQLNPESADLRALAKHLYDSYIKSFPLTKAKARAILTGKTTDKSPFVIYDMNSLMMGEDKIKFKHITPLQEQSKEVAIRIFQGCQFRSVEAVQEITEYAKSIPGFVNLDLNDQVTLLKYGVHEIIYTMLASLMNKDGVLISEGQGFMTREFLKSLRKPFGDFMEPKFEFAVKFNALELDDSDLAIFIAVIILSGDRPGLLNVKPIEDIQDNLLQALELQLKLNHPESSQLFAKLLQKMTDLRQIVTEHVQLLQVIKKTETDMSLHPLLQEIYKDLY

O=C1OC(=O)C2CCCCC12 (configuration not stated)
inactive: all assays above

O=C[C@H](O)[C@@H](O)[C@H](O)[C@H](O)CO
not listed: [14] | [18]
inactive: all other assays above

Cn1cc(S(C)=O)c(=O)c2ccc(F)cc21 (configuration not stated)
not listed: [5] | [9] | [15] | [17] | [18]
inactive: all other assays above

CC1(C)C(O)C(C)(C)C1O (configuration not stated)
not listed: [8] | [14]
inactive: all other assays above

CC(C(=O)O)c1ccc(CC2CCCC2=O)cc1 (configuration not stated)
not listed: [8] | [15] | [19]
inactive: all other assays above

N[C@H]1CN(c2c(F)cc3c(=O)c(C(=O)O)cn(C4C[C@H]4F)c3c2Cl)CC12CC2 (some centres not stated)
not listed: [9] | [14] | [16] | [17]
inactive: all other assays above

O=Cc1cccc([N+](=O)[O-])c1
not listed: [5] | [13] | [15] | [16]
inactive: all other assays above

CCOC(=O)c1ccc(C)cc1
not listed: [5] | [14] | [15]
inactive: all other assays above
